# Experimental data as given in PMC5700166.
# Experiments:
# [1] = molecular target: T1, GST-Nv-NF-kB (Ser allele) (Nematostella vectensis, UniProt A7UNT2 2-411); assay: protein-binding microarray (PBM); PBM: ~300 nM protein, 6 mM HEPES pH 7.8, 80 mM KCl, 0.5 mM EDTA, 0.5 mM EGTA, 6% glycerol, 35 ng/ul poly-dIdC, 1% milk, 1 h, room temperature; Ap Aiptasia and Nv Nematostella (sea anemones) / Co Capsaspora / Aq Amphimedon (sponge) / Dm Drosophila / Hu human; RHD is the Rel homology domain; high values mean tight binding; conditions: dsDNA, one strand shown
# T1 sequence: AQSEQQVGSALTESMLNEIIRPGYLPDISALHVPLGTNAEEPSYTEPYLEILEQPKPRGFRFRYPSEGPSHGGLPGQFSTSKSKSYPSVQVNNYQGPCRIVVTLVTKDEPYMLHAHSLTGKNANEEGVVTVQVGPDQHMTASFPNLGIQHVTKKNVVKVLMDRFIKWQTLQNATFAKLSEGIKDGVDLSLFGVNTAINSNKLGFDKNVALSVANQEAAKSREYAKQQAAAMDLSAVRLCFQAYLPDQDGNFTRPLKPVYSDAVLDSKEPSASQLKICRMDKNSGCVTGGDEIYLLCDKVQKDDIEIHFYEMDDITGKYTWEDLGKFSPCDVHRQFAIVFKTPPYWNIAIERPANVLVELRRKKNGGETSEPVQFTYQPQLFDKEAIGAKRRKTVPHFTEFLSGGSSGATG
# GST-Hu-p50 = GST-Hu-p50 (Homo sapiens, UniProt P19838 7-356); assay: as above; conditions: dsDNA, one strand shown
# GST-Hu-p50, sequence (P19838 7-356): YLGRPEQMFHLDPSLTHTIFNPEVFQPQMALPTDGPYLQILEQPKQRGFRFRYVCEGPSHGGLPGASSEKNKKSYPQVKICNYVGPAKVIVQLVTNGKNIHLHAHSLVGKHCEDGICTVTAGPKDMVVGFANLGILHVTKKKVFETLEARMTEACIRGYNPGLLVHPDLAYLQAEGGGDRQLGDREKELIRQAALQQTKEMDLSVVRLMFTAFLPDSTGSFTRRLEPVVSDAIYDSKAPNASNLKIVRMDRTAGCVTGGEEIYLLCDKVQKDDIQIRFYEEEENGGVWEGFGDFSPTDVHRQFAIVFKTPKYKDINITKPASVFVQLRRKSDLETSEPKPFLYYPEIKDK
Sequence,binding signal [1] [z-score],binding signal (GST-Hu-p50) [z-score]
CCGATTAACATCAAAAACTACCCTGATGTTAATCGGGTCTTGATTCGCTTGACGCTGCTG,4.59,3.73
CCGATTAACATCAGGGAGTTACCTGATGTTAATCGGGTCTTGATTCGCTTGACGCTGCTG,3.21,3.85
CCGATTAACATCAGGGAAAACGATGATGTTAATCGGGTCTTGATTCGCTTGACGCTGCTG,6.01,2.13
CCGATTAACATCAGGCACTCCCCTGATGTTAATCGGGTCTTGATTCGCTTGACGCTGCTG,2.69,3.37
CCGATTAACATCAGGGGGGGTCATGATGTTAATCGGGTCTTGATTCGCTTGACGCTGCTG,1.92,3.32
CCGATTAACATCAGGAAATTTGATGATGTTAATCGGGTCTTGATTCGCTTGACGCTGCTG,1.01,1
CCGATTAACATCAGACCTTCCCCTGATGTTAATCGGGTCTTGATTCGCTTGACGCTGCTG,4.59,4.03
CCGATTAACATCAAAAAAATTTCTGATGTTAATCGGGTCTTGATTCGCTTGACGCTGCTG,1.35,1.66
CCGATTAACATCATTCGGGAAAATGATGTTAATCGGGTCTTGATTCGCTTGACGCTGCTG,4.94,3.03
CCGATTAACATCAAGCGTTCCCCTGATGTTAATCGGGTCTTGATTCGCTTGACGCTGCTG,6.39,3.66
CCGATTAACATCAGGGGAGTGTATGATGTTAATCGGGTCTTGATTCGCTTGACGCTGCTG,4.51,3.04
CCGATTAACATCAGGGGGATGGATGATGTTAATCGGGTCTTGATTCGCTTGACGCTGCTG,4.26,3.69
CCGATTAACATCAGGGGTAAAACTGATGTTAATCGGGTCTTGATTCGCTTGACGCTGCTG,3.62,3.28
CCGATTAACATCAGAATTCCCGCTGATGTTAATCGGGTCTTGATTCGCTTGACGCTGCTG,3.89,3.53
CCGATTAACATCAGGGGTTTACCTGATGTTAATCGGGTCTTGATTCGCTTGACGCTGCTG,4.43,4.94
CCGATTAACATCAGTACGGGAAATGATGTTAATCGGGTCTTGATTCGCTTGACGCTGCTG,2.82,1.94
CCGATTAACATCACGGGACTCCCTGATGTTAATCGGGTCTTGATTCGCTTGACGCTGCTG,3.64,3.14

Sequence,binding signal [1] [z-score],binding signal (GST-Hu-p50) [z-score]
CCGATTAACATCAGGGAGATTTGTGATGTTAATCGGGTCTTGATTCGCTTGACGCTGCTG,3.43,3.58
CCGATTAACATCAGGCAAATCCCTGATGTTAATCGGGTCTTGATTCGCTTGACGCTGCTG,1.09,1.9
CCGATTAACATCAGGGAATCAGATGATGTTAATCGGGTCTTGATTCGCTTGACGCTGCTG,2.02,1.19
CCGATTAACATCATTAGGGTATTTGATGTTAATCGGGTCTTGATTCGCTTGACGCTGCTG,4.26,4.5
CCGATTAACATCAGGGAAATAACTGATGTTAATCGGGTCTTGATTCGCTTGACGCTGCTG,4.37,3.76
CCGATTAACATCAGGGAAAACACTGATGTTAATCGGGTCTTGATTCGCTTGACGCTGCTG,5.79,4.24
CCGATTAACATCACTTGGGAAACTGATGTTAATCGGGTCTTGATTCGCTTGACGCTGCTG,2.07,1.38
CCGATTAACATCACCGAATTTCCTGATGTTAATCGGGTCTTGATTCGCTTGACGCTGCTG,1.32,2.56
CCGATTAACATCAGGACCGTCCCTGATGTTAATCGGGTCTTGATTCGCTTGACGCTGCTG,1.36,2.66
CCGATTAACATCAGGGGATCCACTGATGTTAATCGGGTCTTGATTCGCTTGACGCTGCTG,5.91,4.97
CCGATTAACATCAGGTAATCACCTGATGTTAATCGGGTCTTGATTCGCTTGACGCTGCTG,2.78,2.85
CCGATTAACATCAGGGGAGTACATGATGTTAATCGGGTCTTGATTCGCTTGACGCTGCTG,3.51,2.47
CCGATTAACATCACCGATTTCCCTGATGTTAATCGGGTCTTGATTCGCTTGACGCTGCTG,5.28,3.65
CCGATTAACATCAAATCGGGAAATGATGTTAATCGGGTCTTGATTCGCTTGACGCTGCTG,2.88,1.88
CCGATTAACATCAGGGGGTATACTGATGTTAATCGGGTCTTGATTCGCTTGACGCTGCTG,4.26,3.99
CCGATTAACATCAAGTACTTCCCTGATGTTAATCGGGTCTTGATTCGCTTGACGCTGCTG,1.34,1.17
